Results reported in PMC5540273 (PLoS ONE, 2017).

Test system: DAPK1
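Also: kd values determined as follow-up on hits from a single-replicate KINOMEscan panel screen.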

Compound | Kd [µM]
Cl.Cl.c1ccc(-c2cc3ccncc3cc2OC2CCNCC2)cc1 [GSK1122999] | 0.3
CC(=O)Nc1n[nH]c2ncc(-c3ccccc3)cc12 [SB-548492] | > 10
COc1ccc(-c2nc3n(c2-c2ccncc2)CCC3)cc1 [SKF-104493] | > 10

Test system: DAPK3

Compound | Kd [µM]
Cl.Cl.c1ccc(-c2cc3ccncc3cc2OC2CCNCC2)cc1 [GSK1122999] | 0.17
O=C(c1ccc(-c2cc(-c3c[nH]nc3-c3ccccn3)ccn2)cc1)N1CCCC1 [GW792479] | > 10
Cn1cc(-c2ccc3c(c2)CCN3C(=O)Cc2cccc(C(F)(F)F)c2)c2c(N)ncnc21 [GSK2606414] | > 10
FC(F)(F)c1ccc(-c2cc(-c3c[nH]nc3-c3ccccn3)ccn2)cc1 [GW599550] | > 10
